ELG1 repair inh: inhibitors of ELG1-dependent DNA repair in HEK293T cells. HEK293T ELG1-luciferase reporter, luminescence, 16 h; DNA damage induced by 5-fluorouridine. Potency, µM (highest dose often 46.1 µM), actives largely listed as inhibitors. 330,000 compounds, 2.3% hits; note: nearly all actives have a fitted effect of over 55% in size
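Overnight (16 hr) co-exposure of 2,000 cells/well to 5-fluorouridine and compound at 37 °C preceded detection. Luciferase was quantified via ONE-Glo luminescence; loss of signal denotes inhibition.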
RORg inh: inhibitors of mouse ROR gamma transcriptional activity. P51450. Drosophila S2 Gal4-RORgamma UAS-luciferase reporter, 20 h. Potency, µM (top dose mostly 53.6 µM), actives largely listed as inhibitors. 310,000 compounds, 5.4% hits. AID 2551; note: nearly all actives have a fitted effect of over 60% in size
Target sequence (P51450 whole entry, looked up, the tested form may be a part): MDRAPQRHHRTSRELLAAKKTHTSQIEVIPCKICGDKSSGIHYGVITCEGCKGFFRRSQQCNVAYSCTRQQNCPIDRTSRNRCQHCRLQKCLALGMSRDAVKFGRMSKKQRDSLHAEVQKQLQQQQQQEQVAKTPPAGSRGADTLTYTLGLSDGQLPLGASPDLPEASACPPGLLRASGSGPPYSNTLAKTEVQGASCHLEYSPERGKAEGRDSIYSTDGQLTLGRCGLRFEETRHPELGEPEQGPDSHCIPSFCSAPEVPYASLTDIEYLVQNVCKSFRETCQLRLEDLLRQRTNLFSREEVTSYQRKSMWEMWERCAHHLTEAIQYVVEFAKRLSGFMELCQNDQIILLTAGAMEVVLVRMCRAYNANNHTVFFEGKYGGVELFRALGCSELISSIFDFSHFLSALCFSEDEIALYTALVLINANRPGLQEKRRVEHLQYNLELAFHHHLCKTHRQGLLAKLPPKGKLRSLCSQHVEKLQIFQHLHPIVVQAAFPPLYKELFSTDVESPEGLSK
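Read-out: Photinus luciferase luminescence; inhibitors lower reporter signal. Insect Schneider cells with Gal4-ROR gamma fusion under metallothionein promoter, UAS reporter; 700 uM final copper sulfate induction, 20 hr, ambient temperature.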
SW480 rereplic: induces DNA re-replication in SW480 colon adenocarcinoma cells; SW480 DNA re-replication, Hoechst DNA content imaging, 48 h; Potency, µM (top dose mostly 46.1 µM), usual class: activators; 340,000 compounds, 1.8% hits; AID 624297; note: nearly all actives have a fitted effect of over 55% in size
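DNA re-replication was detected as more nuclei of elevated Hoechst intensity after 48 hr exposure to compound (23 nL pinned per well of 250 cells).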
MCF10A rereplic: inducers of DNA re-replication in MCF 10A breast cells | 350,000 compounds, 2.9% hits | Potency, µM (series often up to 46.1 µM), actives largely listed as activators | AID 624296 | MCF 10A DNA re-replication, Hoechst nuclear intensity, 48 h; note: nearly all actives have a fitted effect of over 50% in size
VP16 counter: Gal4-VP16 reporter inhibition counter-screen | 310,000 compounds, 3.5% hits | AID 2546 | Drosophila S2 Gal4-VP16 UAS-luciferase, luminescence, 20 h | Potency, µM (series often up to 53.6 µM), usual class: inhibitors;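 note: Gal4-VP16 expression switched on by copper sulfate through the metallothionein promoter; nearly all actives have a fitted effect of over 50% in size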
Large screens that a line does not name were inactive. Compounds with a hit are over-represented: about 10% of the library has one in this group of screens. Calls come from the whole dose curve; as a rule, active = well fitted curve in the direction sought with a large enough effect; inconclusive = small, poorly fitted or top-dose-only effect, or another doubt; inactive = no such curve, though single readings can be large; an effect the other way counts as inactive or inconclusive.

CC(=O)C1=C(C)Nc2ncnn2C1c1cccc(Br)c1 (centres undefined)	none
CCC(CC)NC(=O)c1ccc(Cl)cc1	none
O=C(CCN1C(=O)c2ccccc2C1=O)NC(=S)Nc1ccccc1Cl	ELG1 repair inh inconclusive, RORg inh inconclusive, VP16 counter inconclusive
C/C(N=Nc1nc2ccccc2s1)=N\Nc1ccccc1O	RORg inh 8.91µM, SW480 rereplic inconclusive, MCF10A rereplic inconclusive
CC(=O)N1CCN(c2ccc(NC(=O)c3ccc(C)c([N+](=O)[O-])c3)cc2)CC1	ELG1 repair inh inconclusive, MCF10A rereplic inconclusive
COc1cc(S(=O)(=O)N2CCOCC2)ccc1NC(=O)CSc1n[nH]c(=O)[nH]c1=O	RORg inh inconclusive
CC1CCN(c2nc3ccc(C(=O)N4CCN(Cc5ccc6c(c5)OCO6)CC4)cc3s2)CC1	ELG1 repair inh inconclusive, RORg inh inconclusive, VP16 counter 7.1µM
CC(/C=N/n1c(-c2ccccc2)n[nH]c1=S)=C\c1ccco1	RORg inh inconclusive, VP16 counter 7.1µM
Cc1ccc(C(=O)NC(C)C2CC3CCC2C3)c(C)c1 (centres undefined)	ELG1 repair inh inconclusive, VP16 counter inconclusive
CC(=O)CC(=O)[C@@]1(O)CC[C@@H]2[C@@H]3C=C(C)C4=CC(=O)CC[C@@H]4[C@H]3CC[C@]21C	none (no result: ELG1 repair inh, SW480 rereplic, MCF10A rereplic)
S=C(Nc1ccccn1)Nc1ccccc1Cl	ELG1 repair inh inconclusive
O=C(NN1C(=O)NC2(CCCCC2)C1=O)c1ccc(-c2ccc(Cl)cc2)o1	none (no result: RORg inh, VP16 counter)
Cc1nc(Oc2ccccc2)c2ccccc2n1	none
Cn1c(N)c(C(=O)CSc2nn(-c3ccc(F)cc3)c(=S)s2)c(=O)n(C)c1=O	ELG1 repair inh inconclusive, MCF10A rereplic inconclusive (no result: RORg inh, VP16 counter)
CC(C)(C)OC(=O)NCCCC[C@H](NC(=O)c1[nH]cnc1C(=O)N[C@@H](Cc1ccccc1)C(=O)OC(C)(C)C)C(=O)OC(C)(C)C	ELG1 repair inh inconclusive, RORg inh 7.9µM, VP16 counter inconclusive
Cc1ccc(C)c(C(=O)NC(C)c2ccc(-n3ccnc3)cc2)c1 (centres undefined)	none
O=C(NNC(=S)NC(=O)c1cccnc1)c1ccc(Cl)cc1	RORg inh 10µM, VP16 counter inconclusive
COc1cccc2sc(=NC(=O)CS(=O)(=O)c3ccc(Cl)cc3)n(C)c12	none (no result: RORg inh, VP16 counter)
Cc1cccc(N2CCN(C(=O)c3cccc(S(=O)(=O)N4CCOCC4)c3)CC2)c1C	SW480 rereplic inconclusive, MCF10A rereplic inconclusive (no result: RORg inh, VP16 counter)
Cc1ccc(NC(=O)CC2Nc3ccccc3NC2=O)cc1Cl (centres undefined)	ELG1 repair inh inconclusive, RORg inh inconclusive, SW480 rereplic 16µM, MCF10A rereplic 2.6µM
CC(C)(C)OC(=O)NCCCC[C@H](NC(=O)c1nc[nH]c1C(=O)NCc1ccccc1)C(=O)OC(C)(C)C	ELG1 repair inh inconclusive, RORg inh 14µM, MCF10A rereplic inconclusive, VP16 counter inconclusive
CNC(=O)c1ccc(=O)n(Cc2cccc(C(F)(F)F)c2)c1	none
CCc1ccc(-c2cc3c(=O)n(CC(=O)NCCCN4CCN(C)CC4)ncn3n2)cc1	ELG1 repair inh inconclusive, RORg inh inconclusive, SW480 rereplic inconclusive, MCF10A rereplic inconclusive
CCc1ccc(CN2CCCC(CCC(=O)N3CCN(c4ccccn4)CC3)C2)o1 (centres undefined)	none
Cc1ccc(-c2csc(NC(=O)c3c(C)noc3C)n2)cc1	SW480 rereplic 1.64µM, MCF10A rereplic inconclusive (no result: RORg inh, VP16 counter)
COc1cccc(/C=N/NC(=O)c2cc3c(OC)c(OC)ccc3[nH]2)c1OC	ELG1 repair inh inconclusive, SW480 rereplic 23.1µM, MCF10A rereplic inconclusive
CC(C)c1ccc(CCNC(=O)c2ccc([N+](=O)[O-])cc2)cc1	ELG1 repair inh 9.2µM, VP16 counter inconclusive
COc1cc(/C=N/Nc2nc3ccccc3s2)ccc1OC(=O)c1ccccc1F	ELG1 repair inh inconclusive, RORg inh inconclusive, SW480 rereplic inconclusive, MCF10A rereplic 20.6µM, VP16 counter inconclusive
COc1ccc(NN=Nc2nc3c([nH]2)c(=O)n(C)c(=O)n3C)cc1	ELG1 repair inh inconclusive
COc1ccc(-c2nnc(NC(=O)C3=COCCO3)o2)cc1	ELG1 repair inh inconclusive, RORg inh 3.5µM, VP16 counter 2.8µM
COc1ccc(N2CCN(C(CNS(=O)(=O)c3ccccc3)c3ccccc3)CC2)cc1 (centres undefined)	none
O=C(CN(c1ccc(F)cc1)S(=O)(=O)c1ccc2c(c1)OCCO2)NCc1ccccc1	none
Cc1c(C(=O)N2CCOCC2)sc2ncnc(N3CCc4ccccc4C3)c12	none
COc1ccc(OC)c(NC(=O)C2CCC(CNc3c(N4CCOCC4)c(=O)c3=O)CC2)c1 (centres undefined)	RORg inh inconclusive
COc1ccc(C(=O)/C=C/c2ccc(O)cc2)c2c1CC(O)C(C)(C)O2 (centres undefined)	ELG1 repair inh 23µM (no result: RORg inh, VP16 counter)
Cn1cnnc1SC1CCCCC1NS(=O)(=O)c1ccccc1 (centres undefined)	none
Cc1cc(-c2nnc(SCC(=O)Nc3nc(-c4ccccc4)cs3)o2)no1	RORg inh 14µM
COC(=O)C(CO)NC(=O)C1CCCN1C(=O)CNC(=O)OCc1ccccc1 (centres undefined)	none
Cc1cccc(CS(=O)(=O)c2ncc(Cl)c(C(=O)NCc3ccccc3)n2)c1	ELG1 repair inh inconclusive, RORg inh 5.6µM, SW480 rereplic inconclusive, MCF10A rereplic 13µM, VP16 counter 3.2µM
CC1(C)CC(CCC(=O)NC(=S)Nc2ccccc2Cl)C(=O)O1 (centres undefined)	RORg inh 18µM, VP16 counter inconclusive
O=C(NCCc1ccc(Cl)cc1)Nc1ccc(Cl)cc1	ELG1 repair inh inconclusive
COCCNc1nnnc2c1sc1nc(N3CCOCC3)c3c(c12)CC(C)(C)OC3	ELG1 repair inh 4.1µM
Cc1ccn2c(Nc3ccccc3)c(-c3ccccn3)nc2c1	ELG1 repair inh inconclusive, RORg inh 15.8µM, SW480 rereplic inconclusive, MCF10A rereplic 16.4µM
CCCN(CCC)C(=O)c1ccc2nc(-c3ccc(OC)c(OC)c3)c(-c3ccc(OC)c(OC)c3)nc2c1	ELG1 repair inh 12µM
Cc1ccc2oc(-c3ccc(NC(=O)c4ccncc4)cc3O)nc2c1	ELG1 repair inh inconclusive, RORg inh 7.1µM
CC(C)c1ccc(OCc2ccc(C(=O)O)o2)cc1	ELG1 repair inh inconclusive, RORg inh 2.8µM, VP16 counter inconclusive
CCN(CC)S(=O)(=O)c1cccc(-c2nnc(SCC(N)=O)n2C)c1	none
Cc1ccc(Cn2c(=N)c(C(=O)NC3CCCCC3)cc3c(=O)n4ccccc4nc32)cc1	SW480 rereplic 2.3µM, MCF10A rereplic 2.6µM
COc1ccc(CCNC(=O)COc2coc(CN3c4ccccc4CC3C)cc2=O)cc1OC (centres undefined)	ELG1 repair inh inconclusive (no result: RORg inh, VP16 counter)
Cc1ccccc1NC(=S)N/N=C/c1ccc(O)cc1O	ELG1 repair inh inconclusive, RORg inh inconclusive, VP16 counter inconclusive
COc1ccc(/C=C2\Sc3ccc(C(=O)N4CCCC4)cc3N(C)C2=O)cc1OC	ELG1 repair inh inconclusive, SW480 rereplic 4µM

High-throughput results deposited in PubChem BioAssay by National Center for Advancing Translational Sciences (NCATS).
